# The OligoGym collection
# Biological target: GABRP
# Assay: pooled miR-30 sensor sort-seq; sequence = guide strand
# Details: shRNA
# Further: reference of the scale not given here.
row,Sequence,sensor-assay potency score (higher = more potent)
1,TTCTCGGAAGACAAACTTGAAC,-1.47
2,TTGATGATATTAGTAATACTGA,-0.994
3,AAACTTGAACTTGTCGCTGGTT,0.218
4,TAGTGATCAACATTACTGGGGT,0.2
5,TATGGTGGCTGTGTAGTCCATG,-0.102
6,TAGTGTAATTTCCTGTCTCCTG,-0.339
7,ATAGTGATCAACATTACTGGGG,0.527
8,ATAATCAACAATCCTGCCCATC,-0.969
9,TTACATCATTATCTTGTCCTGT,0.386
10,TTACATGCAACAGTTGTCGTGA,0.789
11,AACTTGAACTTGTCGCTGGTTT,-0.459
12,TTCATTGTCAAGTCACTGTAGT,0.147
13,TTGCCTTCAAACACCAGCCGCT,0.206
14,TCAAACTGTAAGACCAATCTAG,0.125
15,TTACTCTCTGAAATGCTAGAGA,-0.589
16,TACATCATTATCTTGTCCTGTT,0.716
17,TAGTCAACGTTGTCGCTGGAAA,-1.15
18,TTTTCTCGGAAGACAAACTTGA,-0.264

# Biological target: GALE
# Assay: as above
# Details: shRNA
row,Sequence,sensor-assay potency score (higher = more potent)
1,TTTTGAAGAGACGCTGTAGGGC,0.205
2,TCTGTAATAATCCAGAGGCTTC,-1.35
3,TCGATGAAGAACTTGGACTTGC,-0.0111
4,TACACAGTGGCTGAGCTGCTGA,-1.04
5,ATCCTCACACATCCTGTCCAGC,-0.56
6,TTTATTTTTAAATACTTTGGAA,-0.203
7,AACACCAGGTTCTTCACCCCGT,-0.43
8,TAACTCTGTAATAATCCAGAGG,-0.909
9,AATAGCGCAGCAGCACTGCGTT,-1.17
10,TTGTACGGGATCTTCTTCCCAG,0.364
11,TACTTTGGAAAGCTCTTTCAGA,-0.275
12,TGAAGAACTTGGACTTGCCGTA,-0.185
13,TTCTGCTTCTGCCAGCGCCAGA,-1.44
14,ATGAAGAACTTGGACTTGCCGT,-1.09
15,TGGATGACCGCCATAAAGCTGT,-0.62
16,TCACACATCCTGTCCAGCCCTA,-0.0923
17,TGAAATAGCGCAGCAGCACTGC,-0.836
18,TAAGGCTGCAATGTGGCCCTTG,0.223
19,TTCCCGTACACAGTGGCTGAGC,-0.834
20,TCTGTGTCATAGTCATTGCCAA,-0.861
21,TACTTTTTGAAGAGACGCTGTA,-0.402
22,TCAAACTCCACAGAGCGGCCTG,-0.0381
